# KB-V1 cytotox = KB-V1 MDR subline cytotoxicity. Potency, µM (top dose mostly 46.1 µM), usual class: cytotoxic. actives 3.4% (n = 400,000). KB-V1 MDR cells viability, CellTiter-Glo, 72 h; note: % is set by controls: 0 for no effect and ±100 for the full control effect; nearly all actives have a fitted effect of over 60% in size
#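 Cells of the MDR subline KB-V1 are plated, dosed with compound at multiple concentrations, and incubated 72 h at 37 degrees C; CellTiter-Glo is then added and luminescence read after 10 min.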
# SW480 rereplic = DNA re-replication induction in SW480 cells; SW480 DNA re-replication, Hoechst DNA content imaging, 48 h; Potency, µM (highest dose often 46.1 µM), without a hit: top-dose re-replication activation, hits mostly activators; actives 1.8% (n = 340,000); AID 624297; note: % of control where 0% means no effect; nearly all actives have a fitted effect of over 55% in size
#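 Hoechst fluorescence of nuclei (405 nm excitation, 500-530 nm emission) measured by plate-scanning imager after 48 hr compound exposure at 37 C; re-replication scored as increased number of nuclei with elevated intensity.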
# RGS4 inhibitor = blocks human RGS4-accelerated GTP hydrolysis; Potency, µM (series often up to 114 µM), for the others: at the highest dose activity change, negative = inhibition, actives largely listed as inhibitors; P49798; Transcreener GDP fluorescence polarization, RGS4-accelerated GTP hydrolysis; actives 0.039% (n = 390,000); note: % is set by controls: 0 for no effect and ±100 for the full control effect; nearly all actives have a fitted effect of over 75% in size
# Target sequence (P49798 whole entry, looked up): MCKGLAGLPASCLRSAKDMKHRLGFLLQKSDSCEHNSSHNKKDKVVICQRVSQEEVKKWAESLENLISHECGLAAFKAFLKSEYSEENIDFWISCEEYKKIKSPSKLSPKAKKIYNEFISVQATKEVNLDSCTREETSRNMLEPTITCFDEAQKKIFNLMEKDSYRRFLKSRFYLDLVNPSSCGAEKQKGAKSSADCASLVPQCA
#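 MLSMR compounds (23 nl, pin-transferred) preincubated 10 min at room temperature with a 500nM (2x) first reagent, then RGS4 at 900nM (2x) plus Transcreener GDP mix added; fluorescence polarization (620/688 nm) read before and after 90 min at 30 °C.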
# PTAP TSG101 blk = blocks PTAP/TSG101 interaction to inhibit HIV-1 budding | Q99816 | Fluorescence polarization, FITC-PTAP peptide / Tsg101 binding | Potency, µM (highest dose often 115 µM), for inactives: at the highest dose activity change, negative = inhibition, most hits filed as inhibitors | 340,000 tested, under 10 active; active = well fitted inhibition curve with a large enough effect in the main read-out, with a control signal flat, not every such curve was filed as active; inconclusive = small, poorly fitted or top-dose-only effect, or effect the other way, or a change in a side signal; inactive = no such curve, though single readings can be large or run the other way; note: % of control where 0% means no effect
# Target sequence (Q99816 whole entry, looked up): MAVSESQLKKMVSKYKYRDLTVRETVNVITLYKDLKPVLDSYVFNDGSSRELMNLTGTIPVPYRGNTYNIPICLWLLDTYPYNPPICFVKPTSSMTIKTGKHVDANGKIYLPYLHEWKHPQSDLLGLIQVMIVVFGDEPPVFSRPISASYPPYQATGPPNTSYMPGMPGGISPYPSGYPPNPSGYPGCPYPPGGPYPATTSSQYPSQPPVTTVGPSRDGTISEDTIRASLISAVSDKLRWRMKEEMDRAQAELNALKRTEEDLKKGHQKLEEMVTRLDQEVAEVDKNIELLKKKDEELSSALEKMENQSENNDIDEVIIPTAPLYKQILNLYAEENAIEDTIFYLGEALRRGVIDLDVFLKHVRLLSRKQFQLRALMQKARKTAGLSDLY
#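 Compounds were pin-transferred onto Tsg101 binding domain (10 uM final) in HEPES pH 7.5 buffer, then FITC-PTAP peptide was added at 50 nM final. After 20 min at RT, polarization reported peptide displacement across a qHTS concentration series.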
# MCF10A rerep = induces DNA re-replication in MCF 10a normal breast cells. MCF 10A DNA re-replication, Hoechst nuclear intensity, 48 h. Potency, µM (doses to about 46.1 µM), without a hit: at the highest dose activity, positive = re-replication, most hits filed as activators. actives 2.9% (n = 350,000); note: % of control where 0% means no effect; nearly all actives have a fitted effect of over 50% in size
# KB-3-1 tox = KB-3-1 parental cell cytotoxicity. KB-3-1 viability, CellTiter-Glo ATP luminescence, 72 h. Potency, µM (doses to about 46.1 µM), most hits filed as cytotoxic. actives 1.4% (n = 400,000). AID 1347075; note: % is set by controls: 0 for no effect and ±100 for the full control effect; nearly all actives have a fitted effect of over 60% in size
#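 Cells are dispensed, compounds pinned in, plates held at 37 °C for 72 h, then CellTiter-Glo is added and luminescence read after 10 minutes. Cell line: parental KB-3-1 in phenol-red-free DMEM, 10% FBS.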
# The depositor's hits bear a star; i = inactive; u = inconclusive; x = no result shown; [ ] = another dose, or the depositor's remark. Compounds with a hit are over-represented: about 6.6% of the library has one in this group of screens. Unless noted, calls come from the whole dose curve; as a rule, active = well fitted curve in the direction sought with a large enough effect; inconclusive = small, poorly fitted or top-dose-only effect, or another doubt; inactive = no such curve, though single readings can be large; an effect the other way counts as inactive or inconclusive. Potency is the fitted concentration of half-maximal effect.
SMILES,KB-V1 cytotox,SW480 rereplic,RGS4 inhibitor,PTAP TSG101 blk,MCF10A rerep,KB-3-1 tox
Cc1nc(N2CCC(C)CC2)c2c(C)c(C(=O)Nc3cccc(C(F)(F)F)c3)sc2n1,i,u,-2%,-8%,21µM*,i
CC(C)C(=O)Nc1cccc(COc2ccc(CN(CCc3ccccc3)C(=O)OC(C)(C)C)cc2)c1,u,u,11%,-7%,u,i
COc1ccc(Br)cc1C(=O)Nc1ccccc1N1CCN(C(=O)c2ccccc2)CC1,u,9%,-52%,-7%,21%,i
CCc1nc2oc3ccccc3c(=O)c2c(=O)n1-c1ccccc1,15µM*,6%,22%,0%,-4%,i
Cc1ccc2c(c1)C(=O)OC(C(=O)Nc1ccccc1C(=O)O)C2 (stereo unspecified),i,x,-16%,x,x,i
Cn1nnnc1Sc1ncnc2scc(-c3cccc4c3sc3ccccc34)c12,u,u,-16%,-1%,u,21µM*
Cc1ccc2c(c1)c1c(n2CC(O)CN2CCCCC2C)CCCC1 (stereo unspecified),i,18µM*,11%[11.4 µM],-1%,u,u
O=C1c2ccc(-c3nc4ccccc4o3)cc2C(=O)N1Cc1cccnc1,i,u,1%,-7%,9.2µM*,i
CCOC(=O)c1oc2ccccc2c1NC(=O)COc1ccc(F)cc1,8.2µM*,-3%,2%,-2%,u,i
OCc1cc(Br)ccc1OCc1nc2ccccc2s1,5.2µM*,-9%,-24%,-1%,1%,i
CC(=O)Nc1nonc1-c1nnc(SCc2ccccc2C)n1C,i,x,10%,x,x,i
CCc1ccc(-c2nc(CN3CCC(C(=O)NCc4ccco4)CC3)c(C)o2)cc1,9.2µM*,13%,-10%,4%,u,u
COc1ccc(CCNC(=O)c2cc3c(=O)n4ccccc4nc3n(CCCN3CCOCC3)c2=N)cc1,i,8.2µM*,-4%,1%,u,i
Cc1cc(N)n2ncc(-c3ccccc3)c2n1,i,1%,-7%,-4%,18%,i
Cc1cc(C)n(-c2nc3cc(Cl)ccc3nc2N2CCN(c3ccccc3F)CC2)n1,u,x,-1%,x,x,i
COc1ccc2c(c1)c(C(=O)CN1CCN(Cc3ccccc3)CC1)c(C)n2C,u,-41%,9%,-3%,u,i
CCOC(=O)CC(NC(=O)c1cc2cc(OC)ccc2oc1=O)c1ccc(OC)cc1 (stereo unspecified),u,x,1%,x,x,i
O=C(c1ccc(CNS(=O)(=O)c2cccc(C(F)(F)F)c2)cc1)N1CCOCC1,13µM*,-3%,24%,-5%,-7%,i
O=C(Cn1c(=O)n(-c2ccccc2)c(=O)c2ccc(C(=O)NCc3ccc4c(c3)OCO4)cc21)Nc1ccc(Br)cc1F,i,x,7%,x,x,i
COc1ccc(OC)c(-c2csc(-c3c(N)c(C(=O)c4ccc(Cl)cc4)n4ccccc34)n2)c1,i,x,17%,x,x,i
COc1ccc(OCC(=O)NC2CCCc3ccccc32)cc1 (stereo unspecified),i,-28%,-17%,1%,-3%,i
Cc1ccc(S(=O)(=O)n2nc(-c3ccco3)nc2NCc2ccc(N(C)C)cc2)cc1,i,x,5%,x,x,u
CCOc1ccc(CNC(=O)CCS(=O)(=O)c2cc3c(cc2Cl)NC(=O)CO3)cc1OC,i,x,-9%,x,x,i
O=c1c(Cl)c(NCCCO)cnn1-c1nc2ccccc2[nH]1,i,u,-31%[11.4 µM],-9%,2.9µM*,u
C=CCNc1nc(Cl)nc(Nc2ccccc2)n1,i,-4%,7%,0%,-1%,i
SMILES,KB-V1 cytotox,SW480 rereplic,RGS4 inhibitor,PTAP TSG101 blk,MCF10A rerep,KB-3-1 tox
CN1CCCN(S(=O)(=O)c2cccc(C(F)(F)F)c2)c2nc3ccccc3nc21,i,u,-10%,3%,21µM*,i
O=C(c1ccc(F)cc1)N1CCN=C1c1ccccc1,i,13µM*,10%,1%,u,i
Cc1cc(-c2ccccc2)n[nH]1,i,-18%,5%,-1%,0.65µM*,i
CCC(C)NC(=O)CSc1nc2ccsc2c(=O)n1-c1ccc(OC)cc1 (stereo unspecified),i,-1%,23%,-8%,-5%,i
CC1CC(=O)NN=C1c1ccc(NCCO)c([N+](=O)[O-])c1 (stereo unspecified),0.13µM*,-2%,-2%,x,-1%,i
CSCCC(NS(=O)(=O)c1ccccc1F)C(=O)N1CCCCCC1 (stereo unspecified),i,-10%,19%,-3%,1%,i
CC(C)(C)n1ncc2c(=O)n(CC(=O)OCc3ccccc3)cnc21,i,-8%,2%,-4%,10%,i
O=C(c1ccc(CS(=O)c2ccccc2Cl)o1)N1CCN(c2cccc(Cl)c2)CC1 (stereo unspecified),x,x,-9%,x,x,x
O=C(O)CCCN1C(=O)/C(=C\C(Cl)=C\c2ccccc2)SC1=S,u,3.3µM*,-113%,-8%,u,u
Cn1cc(C2CC(c3ccccc3)=NN2C(=O)c2ccccc2)c2ccccc21 (stereo unspecified),21µM*,u,27%,-1%,5.8µM*,u
COc1ccccc1NC(=O)Nc1ccc(Cl)c(S(=O)(=O)Nc2ccccc2OC)c1,i,-3%,1%,-2%,-2%,i
CSc1cccc(NC(=O)/C=C/c2ccccc2)c1,i,-3%,-2%,-11%,19%,i
CCOC(=O)c1ccccc1OC(=O)NNc1ccccc1,i,-7%,-37%,-3%,4%,12µM*
Cc1cc2nc(-c3cccc(NC(=O)c4cccc5ccccc45)c3)oc2cc1C,x,x,-1%,x,x,x
COc1nc(Nc2ccccc2)nc(OC)n1,8.2µM*,u,9%,-4%,u,u
COC(=O)CSc1nc(SC)nc2c1sc1nc(-c3ccco3)c3c(c12)CC(C)(C)OC3,i,-2%,-7%,-4%,1%,i
Nc1nc(NCc2ccc(Cl)cc2)c2[nH]cnc2n1,i,x,-7%,x,x,i
O=C(O)c1ccc(S(=O)(=O)/N=C2\C=C(Nc3ccccc3F)C(=O)c3ccccc32)cc1,u,6.5µM*,-33%,-7%,1.5µM*,u
COc1cccc(-c2nc(SCC(=O)NCC3CCCO3)c(-c3ccc(Cl)cc3)[nH]2)c1 (stereo unspecified),u,x,4%,x,x,i

# Screening results as filed in PubChem.
